Source: PubChem
MEKK2 WT-MEK5 – raises or lowers MEK5 binding to wildtype human MEKK2 PB1 domain. Q9Y2U5. bead flow cytometry, Alexa488-MEK5 binding to MEKK2 WT; actives lie on both sides. binding response (% of control), % at 10 µM. 1.1% of 290,000 active; in the data active means binding response below about 67% or above about 130%
MEKK3 PB1 HTS – modulators (inhibitors or enhancers) of MEK5 binding to human MEKK3 PB1 domain; AID 1529; bead-based flow cytometry, Alexa488-MEK5 binding to MEKK3; actives lie on both sides; 0 = blocked by unlabeled MEK5, 100 = vehicle; 1.4% of 290,000 active; binding response (% of control), % at 10 µM; Q99759;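 active means binding response more than 3 SD above or below the average of its plate-row segment, actives on both sides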;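 further: Alexa488 bead fluorescence after subtracting the streptavidin-only scavenger bead signal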
CRFBP-R2 block – blocks CRF-induced signaling of the CRF-BP/CRF-R2 complex; HEK293 CRF-R2/CRF-BP, CRF-induced calcium fluorescence; inhibition, % at 11.8 µM; 0.59% of 350,000 active; AID 588475;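 active means inhibition of the ligand-induced calcium signal above about 50% at the single tested concentration, limit read from the data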
ABCB6 inh 2 – blocks the human ABCB6 transporter | 0.19% of 360,000 active | AID 602162 | K562-ABCB6 porphyrin accumulation, flow cytometry, 1 h; active compounds read low | Q9NP58 | fluorescence ratio to DMSO, % at 10 µM;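 active means fluorescence ratio to DMSO below 75%, the collection mean minus 3 SD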;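 further: signal is porphyrin accumulated inside mitochondria; 100% equals median channel fluorescence of DMSO control wells; lower ratio means ABCB6 inhibition with less porphyrin fluorescence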
Target sequence (Q9NP58 whole entry, looked up): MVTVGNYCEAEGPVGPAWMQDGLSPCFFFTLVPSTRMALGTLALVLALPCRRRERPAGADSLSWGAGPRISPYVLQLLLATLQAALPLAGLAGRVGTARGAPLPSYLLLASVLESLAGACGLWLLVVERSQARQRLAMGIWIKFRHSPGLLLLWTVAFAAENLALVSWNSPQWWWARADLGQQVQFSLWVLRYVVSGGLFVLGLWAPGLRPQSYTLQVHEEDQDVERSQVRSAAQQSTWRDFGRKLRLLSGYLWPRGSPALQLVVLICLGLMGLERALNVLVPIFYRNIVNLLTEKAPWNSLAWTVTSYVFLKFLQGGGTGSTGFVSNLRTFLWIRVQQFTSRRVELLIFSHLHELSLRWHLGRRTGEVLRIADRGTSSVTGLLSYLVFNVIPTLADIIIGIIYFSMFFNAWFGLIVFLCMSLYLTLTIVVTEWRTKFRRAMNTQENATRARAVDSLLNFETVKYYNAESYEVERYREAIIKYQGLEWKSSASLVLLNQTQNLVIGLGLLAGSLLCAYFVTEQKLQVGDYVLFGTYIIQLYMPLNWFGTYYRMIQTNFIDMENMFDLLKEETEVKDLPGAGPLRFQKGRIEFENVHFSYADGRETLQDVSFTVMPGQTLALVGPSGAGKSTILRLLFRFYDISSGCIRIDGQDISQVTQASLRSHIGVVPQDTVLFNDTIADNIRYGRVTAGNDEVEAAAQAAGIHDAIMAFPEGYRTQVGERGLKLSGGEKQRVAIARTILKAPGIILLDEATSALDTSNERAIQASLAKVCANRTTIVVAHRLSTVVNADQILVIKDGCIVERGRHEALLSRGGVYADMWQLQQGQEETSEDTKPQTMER
CRFR2-BP ag – CRF-BP/CRF-R2 complex agonism; AID 588473; HEK293 CRF-R2/CRF-BP, calcium dye fluorescence (FLIPR); percent of saturating CRF peptide response; 0.46% of 350,000 active; activation, % at 13.2 µM;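 active means activation of at least 50%, plus an integration ratio under a set limit after plate pattern correction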;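 further: plate controls were neutral control wells without compound for no effect and CRF at EC100 for full effect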
MEKK2 mut-MEK5 – signal of MEK5 binding to mutant human MEKK2 PB1 domain; bead flow cytometry, Alexa488-MEK5 binding to MEKK2 mutant; percent response, % at 10 µM; 0.35% of 290,000 active; AID 1530; in the data active means percent response above about 24%, passing the limit was not always enough
MEKK2wt confirm – raises or lowers MEK5 binding to wildtype human MEKK2, retest; shares compounds with MEKK3 PB1 HTS; bead flow cytometry, Alexa488-MEK5 binding to MEKK2 WT; actives lie on both sides; 2.4% of 5,900 active; binding response (% of control), % at 10 µM; in the data active means binding response below about 16% or above about 210%; inactive means in between
MEKK2mut-MEK5 – signal of MEK5 binding to mutant human MEKK2, retest | 2% of 5,900 active | shares compounds with MEKK3 PB1 HTS | percent response, % at 10 µM | AID 1893 | bead flow cytometry, Alexa488-MEK5 binding to MEKK2 mutant; in the data active means percent response mostly above about 71%, no sharp cut-off; inactive means mostly below about 38%;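 further: higher means compound restores mutant binding toward wildtype level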
MEKK3-MEK5 inh – confirmation of inhibitors of MEK5 binding to human MEKK3; shares compounds with MEKK3 PB1 HTS; bead flow cytometry, Alexa488-MEK5 binding to MEKK3; active compounds read low; binding response (% of control), % at 10 µM; 1.8% of 5,900 active;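 active means binding response below 72% of control, or above a set upper limit, though filed actives all read lower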;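 further: 100% = DMSO only wells and 0% = binding blocked by excess unlabeled MEK5; lower values mean stronger disruption of MEK5 binding to MEKK3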
Numbers without * were called inactive; nt = no result given; [ ] = remark or other dose. Rows were chosen to be rich in hits. Some 2.9% of all compounds tested hit in one or more screens of this group.

SMILES	MEKK2 WT-MEK5	MEKK3 PB1 HTS	CRFBP-R2 block	ABCB6 inh 2	CRFR2-BP ag	MEKK2 mut-MEK5	MEKK2wt confirm	MEKK2mut-MEK5	MEKK3-MEK5 inh
NC(c1ccccc1)c1ccncc1 (stereo not given)	109.0	106.0	-0.7	96.0	-0.1	5.0	nt	nt	nt
Cc1ccc(NC(=O)C2CCN(S(=O)(=O)c3c(C)noc3/C=C/N(C)C)CC2)cc1	59.0	64.0	-2.2	100.0	-0.9	-10.0	nt	nt	nt
Cc1ccc(S(=O)(=O)NC(Cc2ccccc2)C(=O)O)cc1 (stereo not given)	-3.0*[inhibitor]	1.0*[inhibitor]	3.1	95.0	-1.6	-27.0	91.0	-6.0	96.0
O=C(Cn1nnc2ccccc21)N1CCCCC1	94.0	97.0	3.5	100.0	-2.2	1.0	nt	nt	nt
Cc1ccc(C(=O)NCC(=O)OC(C)C(=O)Nc2ccc(N(C)C)cc2)s1 (stereo not given)	50.0	49.0*[inhibitor]	-9.9	93.0	-1.7	-15.0	113.0	10.0	108.0
COc1ccc(N2CCN(c3nc4cc(C)ccc4cc3C=O)CC2)cc1	92.0	102.0	-4.4	91.0	0.1	-5.0	nt	nt	nt
Cc1ccc(-c2csc3nc4c5ccccc5c(NCCCN5CCOCC5)nn4c(=O)c23)cc1	145.0*	103.0	nt	nt	nt	15.0	175.0	34.0	105.0
CNc1nc(Cl)c(SC)c(NC2CCCCC2)n1	124.0	148.0*	-22.4	100.0	-0.6	6.0	100.0	-3.0	100.0
COc1ccc(S(=O)(=O)Nc2c(O)ccc3ccccc23)cc1OC	nt	nt	9.9	102.0	0.6	nt	nt	nt	nt
COc1cc(CN2CCN(S(=O)(=O)c3ccc(F)cc3)CC2)cc(OC)c1OC	100.0	102.0	6.8	102.0	-0.9	3.0	nt	nt	nt
N=C(N)n1ncc2c1CCCC2=O	nt	nt	nt	105.0	nt	nt	nt	nt	nt
CC1CCCN(C(=O)CN2C(=O)c3ccccc3C2=O)C1 (stereo not given)	13.0*[inhibitor]	29.0*[inhibitor]	10.7	104.0	-0.2	-35.0	95.0	10.0	103.0
Cc1ccc2c(c1)c(C)c(C)n2CC(O)Cn1nc(C)cc1C (stereo not given)	39.0*[inhibitor]	110.0	-17.1	118.0	4.7	3.0	100.0	1.0	102.0
Cn1c(Cc2ccccc2)nnc1SCC(=O)Nc1ccc(N2CCOCC2)cc1	104.0	104.0	6.1	99.0	-1.2	-4.0	nt	nt	nt
CCC1=Nc2cc(C(=O)NCCCOC(C)C)ccc2Sc2ccccc21	127.0	128.0*	-19.2	98.0	-0.2	5.0	95.0	-1.0	99.0
C#CCN1C(=O)C(O)(CC(=O)c2cccc(OC)c2)c2ccccc21 (stereo not given)	1.0*[inhibitor]	1.0*[inhibitor]	10.7	97.0	0.7	-18.0	108.0	6.0	103.0
O=S(=O)(Nc1ccc2c(c1)OCCO2)c1cccs1	104.0	102.0	12.2	104.0	1.1	0.0	nt	nt	nt
COc1ccc(CN(C)C(=O)Cn2cnc3c(OCc4ccccc4)ncnc32)cc1OC	nt	nt	-5.5	102.0	0.2	nt	nt	nt	nt
O=C(c1ccc(OC2CCN(CCc3ccccc3)CC2)cc1)N1CCC[C@H]1CO	100.0	99.0	-7.0	100.0	2.2	1.0	nt	nt	nt
Cc1c(Cc2ccc3c(c2)OCO3)sc(NC(=O)c2ccccc2)c1C(N)=O	81.0	75.0*[inhibitor]	2.5	100.0	-5.5	-7.0	97.0	-1.0	100.0
COCCCN1C(=O)C(=O)/C(=C(/O)c2ccccc2)C1c1ccc(N(C)C)cc1 (stereo not given)	152.0*	102.0	34.6	99.0	2.0	223.0*	97.0	-3.0	97.0
CC1CCc2sc(C(=O)N=Nc3c(O)[nH]c4ccccc34)cc2C1 (stereo not given)	106.0	130.0*	nt	nt	nt	0.0	101.0	6.0	103.0
Cc1nc(SCC(O)CO)c([N+](=O)[O-])[nH]1 (stereo not given)	138.0*	112.0	1.0	91.0	-0.3	16.0	99.0	-2.0	97.0
CNCCNC[C@H](Cc1cccc2ccccc12)NCCc1ccccc1	nt	nt	-13.0	97.0	4.1	nt	nt	nt	nt
O=C(Nc1cccc(-c2cccc(Cl)c2)c1)C1CCN(CC2CCOC2)CC1 (stereo not given)	151.0*	108.0	-3.4	95.0	-1.1	41.0*	161.0	35.0	111.0
SMILES	MEKK2 WT-MEK5	MEKK3 PB1 HTS	CRFBP-R2 block	ABCB6 inh 2	CRFR2-BP ag	MEKK2 mut-MEK5	MEKK2wt confirm	MEKK2mut-MEK5	MEKK3-MEK5 inh
COCCN(CC(=O)NCc1ccc(F)cc1)C(=O)CCC(=O)Nc1ccccn1	90.0	81.0*[inhibitor]	-8.1	89.0	4.3	-10.0	102.0	-5.0	99.0
O=C(NC1CCCC1)C(c1ccccn1)N(C(=O)c1csnn1)c1ccccc1Cl (stereo not given)	94.0	96.0	-2.7	92.0	-1.0	-6.0	nt	nt	nt
O=c1[nH]c2ccc(Br)cc2c(=O)o1	nt	nt	-0.7	97.0	-0.8	nt	nt	nt	nt
Cc1ccc(SCC(=O)OCC(=O)NC(C)c2ccc(Br)cc2)cc1 (stereo not given)	105.0	102.0	4.7	96.0	0.5	6.0	nt	nt	nt
COC(=O)C(C)N(C#N)c1nc(C)cc(C)n1 (stereo not given)	117.0	131.0*	-44.7	79.0	-3.8	7.0	107.0	6.0	104.0
CC1(C(=O)NCC2CC2)Cc2c(-c3ccc4c(c3)OCO4)ccnc2O1 (stereo not given)	nt	nt	nt	97.0	nt	nt	nt	nt	nt
CCc1cc(=O)oc2cc(C)cc(OCC(=O)C(C)(C)C)c12	70.0	72.0*[inhibitor]	-14.5	105.0	-9.0	-23.0	101.0	-1.0	103.0
CCCCCCCCCCCCCCCC[n+]1ccc(/C=N/O)cc1	150.0*	127.0	18.1	100.0	-1.6	45.0	257.0*	181.0*	112.0
COCc1cc(N2CCN(c3ccccc3F)CC2)nc(-c2ccccc2)n1	6.0*[inhibitor]	4.0*[inhibitor]	-21.1	102.0	-0.3	-19.0	103.0	-1.0	102.0
COc1cc(O)c(C(CCN2CCCC2)c2cc(OC)c(OC)c(OC)c2)c(OC)c1 (stereo not given)	145.0*	114.0	-10.8	97.0	-0.3	5.0	118.0	13.0	103.0
CCN(CC)CCn1c(SCC(=O)Nc2cccc(OC)c2)nc2c(sc3ccccc32)c1=O	174.0*	107.0	-3.4	95.0	-0.6	2.0	163.0	34.0	106.0
CC(=O)Nc1ccc(SCCC2CCCCN2C)cc1 (stereo not given)	102.0	100.0	7.0	96.0	1.1	2.0	nt	nt	nt
O=[N+]([O-])c1ccc(NC(=S)NCc2ccncc2)cc1	96.0	102.0	16.0	88.0	2.3	-2.0	nt	nt	nt
